Results filed as inconclusive are left out. The source made the active and inactive calls. Unless noted, calls follow the shape of the dose curve; as a rule, active = well fitted curve in the direction sought with a large enough effect; inconclusive = small, poorly fitted or top-dose-only effect, or another doubt; inactive = no such curve, though single readings can be large; an effect the other way counts as inactive or inconclusive.
Key:
[1] = target: Rap guanine nucleotide exchange factor 3 (Homo sapiens) (UniProt O95398); assay: Confirmatory qHTS for agonist of cAMP-regulated guanine nucleotide exchange factor 3 (EPAC1) (AID 1645881);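 also: EPAC1 catalysed release of BODIPY-GDP from Rap1B seen as fluorescence loss; 100% = effect of cAMP agonist control; nearly all actives have a fitted effect of over 75% in size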
[2] = target: Rap guanine nucleotide exchange factor 4 (Homo sapiens) (UniProt Q8WZA2); assay: Confirmatory qHTS for agonist of cAMP-regulated guanine nucleotide exchange factor 4 (EPAC2) (AID 1645884);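 also: nucleotide exchange releases bodipy-GDP from Rap1 and this lowers its fluorescence; % is scaled to controls: 0 for no effect and ±100 for the full control effect; nearly all actives have a fitted effect of over 65% in size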
[3] = target: Rap guanine nucleotide exchange factor 3 (Homo sapiens) (UniProt O95398); assay: Counterscreen qHTS for antagonist of cAMP-regulated guanine nucleotide exchange factor 3 (EPAC1) (AID 1645888);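 also: fluorescence loss as bound BODIPY-GDP is released from Rap1B; % of control where 0% means no effect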
Outline: (§1)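 Rap1B–BODIPY-GDP (250 nM) with 50 uM GDP; compounds pin-transferred to 9.74 nM–152 uM final (activator) or from 7.32 nM upwards (inhibitor). Fluorescence Ex/Em 480/540 nm read at 5 and 30 min, then after adding cAMP or buffer, at room temperature.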

[4] = target: Rap guanine nucleotide exchange factor 3 (Homo sapiens) (UniProt O95398); assay: Counterscreen qHTS for agonist of cAMP-regulated guanine nucleotide exchange factor 3 (EPAC1) (AID 1645889); also: % of control where 0% means no effect; nearly all actives have a fitted effect of over 40% in size
Outline: as §1

[5] = target: Mitogen-activated protein kinase 10 (Mus musculus) (UniProt Q61831); assay: JNK3 AlphaScreen Assay (AID 530; active = well fitted curve in either direction with a large enough effect, not every such curve was filed as active;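 also: kinase came from lysate of stimulated human HepG2 cells; signal reports phosphorylation of biotinylated GST-cJun 1-79 at Ser73 with 10 µM ATP; series mostly up to about 57 µM; % is scaled to controls: 0 for no effect and ±100 for the full control effect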)
Outline: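 HepG2 lysate (IL-1b/TNFa pre-activated) + biotin-GST-cJun 1-79 + anti-pSer73 cJun; cpd titration, 15 min RT; ATP 10 uM start; Tris pH 7.6, MgCl2, DTT, vanadate; beads in EDTA buffer; AlphaScreen.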

[6] = target: Cytochrome P450 3A4 (Homo sapiens) (UniProt P08684); assay: qHTS Assay for Inhibitors and Substrates of Cytochrome P450 3A4 (AID 884); also: series mostly up to about 57 µM; % is scaled to controls: 0 for no effect and ±100 for the full control effect; nearly all actives have a fitted effect of over 50% in size
Outline: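 Luminescent readout of luciferin produced by CYP3A4 (20 nM) dealkylation of Luciferin-PPXE, 25 uM (its KM). NADPH-driven reaction ran 60 min at RT after 10 min compound preincubation; data scaled to 57 uM ketoconazole as 100% inhibition.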

Chain of Rap guanine nucleotide exchange factor 3 (Homo sapiens) (O95398 whole entry, looked up): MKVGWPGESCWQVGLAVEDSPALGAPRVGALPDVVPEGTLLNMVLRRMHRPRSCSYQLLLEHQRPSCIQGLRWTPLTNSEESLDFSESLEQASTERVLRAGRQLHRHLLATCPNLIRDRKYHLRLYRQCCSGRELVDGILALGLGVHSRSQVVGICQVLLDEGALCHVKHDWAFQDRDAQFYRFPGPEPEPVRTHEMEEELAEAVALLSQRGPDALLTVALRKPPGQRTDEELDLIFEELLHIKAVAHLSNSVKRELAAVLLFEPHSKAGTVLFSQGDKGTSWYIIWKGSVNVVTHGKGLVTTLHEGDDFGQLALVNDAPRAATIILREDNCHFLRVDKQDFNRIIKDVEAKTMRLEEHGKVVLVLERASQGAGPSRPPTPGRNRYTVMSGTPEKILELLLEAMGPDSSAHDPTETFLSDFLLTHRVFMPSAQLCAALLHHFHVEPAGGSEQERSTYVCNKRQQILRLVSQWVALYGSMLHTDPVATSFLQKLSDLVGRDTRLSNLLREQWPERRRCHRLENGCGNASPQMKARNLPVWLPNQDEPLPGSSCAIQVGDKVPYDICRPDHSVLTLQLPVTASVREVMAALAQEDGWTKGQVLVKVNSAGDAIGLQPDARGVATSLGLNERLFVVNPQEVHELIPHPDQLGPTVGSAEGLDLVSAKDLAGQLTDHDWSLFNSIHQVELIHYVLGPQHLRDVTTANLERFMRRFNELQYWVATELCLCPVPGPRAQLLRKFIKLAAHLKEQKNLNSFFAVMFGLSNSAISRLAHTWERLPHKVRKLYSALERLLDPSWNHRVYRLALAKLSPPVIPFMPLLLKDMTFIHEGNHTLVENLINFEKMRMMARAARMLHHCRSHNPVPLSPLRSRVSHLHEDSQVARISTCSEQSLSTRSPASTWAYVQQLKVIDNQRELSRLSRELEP
Chain of Rap guanine nucleotide exchange factor 4 (Homo sapiens) (Q8WZA2 whole entry, looked up): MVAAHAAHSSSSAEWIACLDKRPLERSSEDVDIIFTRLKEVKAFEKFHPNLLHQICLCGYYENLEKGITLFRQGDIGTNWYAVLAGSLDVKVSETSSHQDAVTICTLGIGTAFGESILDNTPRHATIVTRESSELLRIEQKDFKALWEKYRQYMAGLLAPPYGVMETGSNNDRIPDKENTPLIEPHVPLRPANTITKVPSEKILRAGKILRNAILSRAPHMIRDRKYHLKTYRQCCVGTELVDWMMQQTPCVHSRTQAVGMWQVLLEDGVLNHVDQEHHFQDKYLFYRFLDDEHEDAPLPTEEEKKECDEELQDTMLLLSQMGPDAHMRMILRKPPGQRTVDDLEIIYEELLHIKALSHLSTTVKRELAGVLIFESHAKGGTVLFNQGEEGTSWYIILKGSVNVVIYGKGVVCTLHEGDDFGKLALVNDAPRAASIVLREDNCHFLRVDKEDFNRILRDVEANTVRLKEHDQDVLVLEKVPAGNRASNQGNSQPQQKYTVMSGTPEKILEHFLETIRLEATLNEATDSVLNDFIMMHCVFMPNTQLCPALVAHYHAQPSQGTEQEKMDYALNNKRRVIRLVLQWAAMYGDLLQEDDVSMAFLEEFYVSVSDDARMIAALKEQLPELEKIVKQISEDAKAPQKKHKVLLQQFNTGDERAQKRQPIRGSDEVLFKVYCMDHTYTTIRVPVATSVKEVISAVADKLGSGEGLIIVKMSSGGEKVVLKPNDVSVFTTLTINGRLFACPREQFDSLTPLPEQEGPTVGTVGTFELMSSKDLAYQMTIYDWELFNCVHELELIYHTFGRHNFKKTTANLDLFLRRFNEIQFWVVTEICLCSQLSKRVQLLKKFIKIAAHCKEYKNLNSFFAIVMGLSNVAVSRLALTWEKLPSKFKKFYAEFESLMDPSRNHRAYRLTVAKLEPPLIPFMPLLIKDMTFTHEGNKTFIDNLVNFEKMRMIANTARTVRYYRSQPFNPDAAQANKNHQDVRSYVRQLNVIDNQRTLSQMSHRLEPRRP
Chain of Cytochrome P450 3A4 (Homo sapiens) (P08684 whole entry, looked up): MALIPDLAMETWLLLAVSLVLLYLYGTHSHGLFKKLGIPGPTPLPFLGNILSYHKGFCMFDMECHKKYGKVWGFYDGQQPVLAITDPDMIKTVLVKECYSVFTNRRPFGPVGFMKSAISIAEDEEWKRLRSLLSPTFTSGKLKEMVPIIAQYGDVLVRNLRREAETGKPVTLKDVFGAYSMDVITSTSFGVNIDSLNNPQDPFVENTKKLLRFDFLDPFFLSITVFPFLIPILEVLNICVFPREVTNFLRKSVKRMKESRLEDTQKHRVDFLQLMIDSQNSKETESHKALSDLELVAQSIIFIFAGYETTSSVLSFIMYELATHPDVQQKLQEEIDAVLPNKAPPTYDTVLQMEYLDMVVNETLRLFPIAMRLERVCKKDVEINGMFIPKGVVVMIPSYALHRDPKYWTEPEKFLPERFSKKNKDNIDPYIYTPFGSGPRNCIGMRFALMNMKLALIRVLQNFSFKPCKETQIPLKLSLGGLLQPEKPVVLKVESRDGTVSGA

N#Cc1c(-c2ccc(Cl)cc2)cc(-c2cccs2)nc1SCC(=O)O
inactive: Potency [1] | Potency [2] | Potency [3] | Potency [4]

COC(=O)c1sc(-c2ccc(C(C)(C)C)cc2)cc1NC(=O)CSCC(=O)O
inactive: Potency [1] | Potency [2] | Potency [3] | Potency [4]

CCOC(=O)C(C)Sc1ncc(OC)c(Sc2ccc(Cl)cc2)n1 (centres undefined)
inactive: Potency [1] | Potency [2] | Potency [4]

C=C1CC2C(=O)N(Cc3cc(OC)ccc3OC)C(C(=O)OCC)(C(=O)OCC)C1N2C(=O)OC(C)(C)C (centres undefined)
inactive: Potency [1] | Potency [2] | Potency [3] | Potency [4]

Cc1ccc2c(CC(=O)OCc3cc(=O)n4c(n3)sc3ccccc34)coc2c1
inactive: Potency [1] | Potency [2] | Potency [3] | Potency [4]

CC1=C(C(=O)OCc2ccccc2)C(c2ccc(C(C)(C)C)cc2)NC(=O)N1CCCCCC(=O)O (centres undefined)
inactive: Potency [5] | Potency [6] | Potency [1] | Potency [2] | Potency [3] | Potency [4]

CCOC(=O)Cn1nc(C)c(NC(=O)COc2ccccc2[N+](=O)[O-])c1C
inactive: Potency [1] | activation [2] 1.83% [at 17.1 µM, percent relative to cAMP agonist control] | activity change, negative = inhibition [3] -12.5% [at 30.8 µM] | activation [4] 2.17% [at 30.8 µM]

— PubChem BioAssay (NCATS)
